Inconclusive results are not listed. Active and inactive are the calls of the source. Calls follow the shape of the dose curve; as a rule, active = well fitted curve in the direction sought with a large enough effect; inconclusive = small, poorly fitted or top-dose-only effect, or another doubt; inactive = no such curve, though single readings can be large; an effect the other way counts as inactive or inconclusive. Numbered stars: 1 amine (or outer) side, 2 acyl side, 3 side chain; on linkers, the order of the positions; unused ones are H or OH. Bridge positions count the residues as written; N and C are the ends. Square brackets hold non-standard residues; d marks the D form. Peptide text beside a SMILES is read from it. I, II: the chains in the order shown. Actinocin(9to1) = Cc1c2oc3c(C)ccc(C(=O)[*:1])c3nc-2c(C(=O)[*:2])c(N)c1=O; NMeV = CN[C@H](C(=O)O)C(C)C; Sar = CNCC(=O)O

The values that follow come from PubChem BioAssay (NCATS).

A short description of assay [1]: qHTS of pediatric cancer cell lines to identify multiple opportunities for drug repurposing: Confirmatory screen for control Hh wild type fibroblast cells (AID 1347121). Also: nearly all actives have a fitted effect of over 70% in size. The method in brief:
(§1)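 Cells (500-1,000/well) rested 5 h, then received compounds for 48 h; metabolically active cells were measured by CellTiter-Glo luminescence. Final concentrations spanned up to 46 µM (MIPE, 11-point) or 0.59 nM-46 µM (NPC, 8-point) in primary screens, 11-point in follow-ups.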

Assay [2] is described as follows: qHTS of pediatric cancer cell lines to identify multiple opportunities for drug repurposing: Confirmatory screen for U-2 OS cells (AID 1347122). Also: nearly all actives have a fitted effect of over 65% in size. The gist of the method:
as §1
In general terms: qHTS replaces the single test concentration by a dilution series.

A short description of assay [3]: qHTS of pediatric cancer cell lines to identify multiple opportunities for drug repurposing: Confirmatory screen for RD cells (AID 1347124).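 Also: cells exposed to compound for 48 h before viability readout; nearly all actives have a fitted effect of over 65% in size.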 The method in brief:
as §1

Assay [4] in a line: qHTS of pediatric cancer cell lines to identify multiple opportunities for drug repurposing: Confirmatory screen for Rh18 cells (AID 1347125). Also: nearly all actives have a fitted effect of over 55% in size. The gist of the method: as §1
Assay [5] in a line: qHTS of pediatric cancer cell lines to identify multiple opportunities for drug repurposing: Confirmatory screen for Rh30 cells (AID 1347126). Also: nearly all actives have a fitted effect of over 55% in size. The gist of the method: as §1
Assay [6] is described as follows: qHTS of pediatric cancer cell lines to identify multiple opportunities for drug repurposing: Confirmatory screen for OHS-50 cells (AID 1347128).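 Also: compound exposure lasted 48 h at 37 degrees C; nearly all actives have a fitted effect of over 55% in size.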 The gist of the method:
as §1

Assay [7] addresses N-terminal Xaa-Pro-Lys N-methyltransferase 1 (Homo sapiens) (UniProt Q9BV86). Briefly: qHTS Assay for Inhibitors of N-terminal methyltransferase 1 (NTMT1): LOPAC validation of the NTMT1 SAHH-coupled ThioGlo3 Assay (AID 1347143).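 Also: SAH from peptide methylation measured as thiol fluorescence via SAHH coupling and ThioGlo3; nearly all actives have a fitted effect of over 70% in size.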 The gist of the method:
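Inhibition of NTMT1 methylation of peptide SPKRIA is followed by converting SAH with SAHH and labelling the released thiol with ThioGlo3. Plates are read at 340/450nm before and 30 min after reagent addition, both at room temperature.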

The subject of assay [8] is Zika virus NS2B-NS3 protease (unlinked). As to the kind of experiment: Optimization of GU AMC qHTS for Zika virus inhibitors: Unlinked NS2B-NS3 protease assay (AID 1347151). Also: nearly all actives have a fitted effect of over 80% in size. The method in brief: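 Fluorescence read-out (340 nm ex / 450 nm em) of AMC peptide cleavage, taken immediately and after 15 min at room temperature (~20% conversion). Enzyme was the unlinked NS2B–NS3 complex at 25 nM in Tris pH 8.0 buffer.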

A short description of assay [9]: qHTS of pediatric cancer cell lines to identify multiple opportunities for drug repurposing: Confirmatory screen for Rh41 cells (AID 1347123).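 Also: 48 h compound exposure; nearly all actives have a fitted effect of over 60% in size.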 The gist of the method:
as §1
Potency is read from the fitted curve at half-maximal effect.

N-terminal Xaa-Pro-Lys N-methyltransferase 1 (Homo sapiens), sequence (Q9BV86 whole entry, looked up): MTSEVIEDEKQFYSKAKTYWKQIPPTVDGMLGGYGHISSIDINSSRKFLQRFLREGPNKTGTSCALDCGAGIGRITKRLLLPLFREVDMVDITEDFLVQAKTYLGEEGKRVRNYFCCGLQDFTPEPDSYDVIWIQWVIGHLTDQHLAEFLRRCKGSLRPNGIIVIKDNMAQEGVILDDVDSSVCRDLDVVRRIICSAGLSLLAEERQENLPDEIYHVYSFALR

`C[C@]12C=CC(=O)C=C1[C@@H](F)C[C@@H]1[C@@H]2[C@@H](O)C[C@@]2(C)[C@H]1CC[C@]2(O)C(=O)CO`: the Potency result in [1], in assay [2], in assay [3], in [4], in [5] and in [6] was “inactive” throughout.

`C[C@@H]1C[C@H]2[C@@H]3CCC4=CC(=O)C=C[C@]4(C)[C@@]3(F)[C@@H](O)C[C@]2(C)[C@H]1C(=O)CO`: the Potency entry in assay [1], in assay [2], in [3], in assay [4], in [5] and in assay [6] was “inactive” each time.

As for `Oc1ccc(O)cc1`, the Potency entry in [1], in assay [2], in assay [3], in assay [5], in [6] and in assay [8] was “inactive” in each case. For the same compound, the Potency in assay [7] is 31.6 µM (active).

As to `NC(=O)CC[C@@H]1NC(=O)[C@H](Cc2ccccc2)NC(=O)[C@H](Cc2ccc(O)cc2)NC(=O)CCSSC[C@@H](C(=O)N2CCC[C@H]2C(=O)N[C@@H](CCCN=C(N)N)C(=O)NCC(N)=O)NC(=O)[C@H](CC(N)=O)NC1=O`, the Potency result in [1], in assay [2], in assay [9], in assay [4], in assay [5] and in [6] was “inactive” throughout.

Turning to `CCCCCCC[N+](CC)(CC)CCCCc1ccc(Cl)cc1`, the Potency in [1] was 9.27 µM (active); in [4], 13.1 µM (active); in assay [5] it was 10.4 µM (active); in assay [6], 23.3 µM (active). Moreover, the Potency result in assay [2] and in assay [3] was “inactive” throughout.

In the case of `CCCCC(=O)O[C@]1(C(=O)CO)CC[C@H]2[C@@H]3CCC4=CC(=O)CC[C@]4(C)[C@H]3[C@@H](O)C[C@@]21C`, the Potency entry in assay [1], in assay [4], in assay [5] and in assay [6] was “inactive” each time.

For `CC(=O)O[C@]1(C(C)=O)CC[C@H]2[C@@H]3C[C@H](C)C4=CC(=O)CC[C@]4(C)[C@H]3CC[C@@]21C`, the Potency result in assay [1], in assay [3], in [4] and in assay [5] was “inactive” throughout.

For the compound `CC(=O)OCC(=O)[C@@]1(OC(C)=O)[C@@H](C)C[C@H]2[C@@H]3C[C@H](F)C4=CC(=O)C=C[C@]4(C)[C@@]3(F)[C@@H](O)C[C@@]21C`, the Potency result in [1], in [2], in assay [3], in assay [4], in assay [5] and in [6] was “inactive” each time.

For `CC1(C)O[C@@H]2C[C@H]3[C@@H]4CCC5=CC(=O)CC[C@]5(C)[C@@]4(F)[C@@H](O)C[C@]3(C)[C@]2(C(=O)CCl)O1`, the Potency entry in [1], in assay [2], in assay [3], in assay [4], in [5] and in [6] was “inactive” each time.

`CC(=O)OCC(=O)[C@@]1(O)[C@H](C)C[C@H]2[C@@H]3CCC4=CC(=O)C=C[C@]4(C)[C@@]3(F)[C@@H](O)C[C@@]21C`: the Potency in [2] was 20.8 µM (active).

For `CC(=O)Oc1ccc(C(c2ccc(OC(C)=O)cc2)c2ccccn2)cc1`, the Potency entry in assay [1], in assay [2], in assay [9], in assay [3], in assay [4] and in [5] was “inactive” each time.

`C[n+]1c2cc(N)ccc2cc2ccc(N)cc21` (tested in a mixture with another compound): the Potency in assay [1] is 7.37 µM (active); in [2], 16.5 µM (active); in assay [9], 5.22 µM (active); in [3] it was 0.657 µM (active); in [4] it was 5.85 µM (active); in assay [5], 6.57 µM (active). For the same compound, in [6], the Potency is 9.27 µM (active).

On to `CN(C)/N=N/c1nc[nH]c1C(N)=O`, for which the Potency result in assay [1], in [2], in [9], in [3], in assay [4] and in [5] was “inactive” each time.

On to `CC(C)(C(=O)c1cccnc1)c1cccnc1`, for which the Potency result in assay [1], in [2], in [9], in [3], in assay [4] and in assay [5] was “inactive” each time. Further, the Potency entry in [6] was “inactive”.

In the case of `OC[C@H]1O[C@@H](n2cnc3c(=S)nc[nH]c32)[C@H](O)[C@@H]1O`, the Potency result in [1] and in [3] was “inactive” in each case. Also, the Potency in [9] was 10.4 µM (active); in assay [6] it was 2.33 µM (active).

Turning to `Cc1c2oc3c(C)ccc(C(=O)N[C@@H]4C(=O)N[C@H](C(C)C)C(=O)N5CCC[C@H]5C(=O)N(C)CC(=O)N(C)[C@@H](C(C)C)C(=O)O[C@@H]4C)c3nc-2c(C(=O)N[C@@H]2C(=O)N[C@H](C(C)C)C(=O)N3CCC[C@H]3C(=O)N(C)CC(=O)N(C)[C@@H](C(C)C)C(=O)O[C@@H]2C)c(N)c1=O` (I: T[dV]P[Sar][NMeV] / II: T[dV]P[Sar][NMeV]; ester I:1-I:C, II:1-II:C; linker I:N-II:N via Actinocin(9to1)), the Potency result in assay [1] and in assay [5] was “inactive” each time. In addition, the Potency in assay [2] was 0.369 µM (active); in assay [9], 0.0147 µM (active); in [6] it was 0.0293 µM (active); in assay [8], 27.1 µM (active).

`C[C@]12C=CC(=O)C=C1CC[C@@H]1[C@@H]2[C@@H](O)C[C@@]2(C)[C@H]1CC[C@]2(O)C(=O)CO`: the Potency result in [1], in assay [2], in assay [9], in assay [3], in [4] and in assay [5] was “inactive” throughout. Further, in [6], the Potency result is “inactive”.

In the case of `COc1cc(C=C2CCC/C(=C\c3ccc(O)c(OC)c3)C2=O)ccc1O`, in assay [1], the Potency result was “inactive”. In addition, the Potency in assay [9] is 14.7 µM (active); in assay [3] it was 9.27 µM (active); in assay [5] it was 20.8 µM (active); in assay [6] it was 16.5 µM (active).

For the compound `C[C@@H]1C[C@H]2[C@@H]3C[C@H](F)C4=CC(=O)C(Cl)=C[C@]4(C)[C@@]3(F)[C@@H](O)C[C@]2(C)[C@@]1(O)C(=O)CO`, the Potency result in assay [2] and in assay [9] was “inactive” each time. Also, the Potency in assay [4] is 26.1 µM (active).

On to `CCCC(=O)O[C@]1(C(=O)CO)CC[C@H]2[C@@H]3CCC4=CC(=O)CC[C@]4(C)[C@H]3[C@@H](O)C[C@@]21C`, for which the Potency result in assay [1], in [2], in assay [3], in assay [4], in assay [5] and in assay [6] was “inactive” in each case.

As for `C[C@]12CCC(=O)C=C1CC[C@H]1[C@@H]3CC[C@](O)(C(=O)CO)[C@@]3(C)C[C@H](O)[C@@]12F`, the Potency result in assay [1], in [2], in assay [9], in [3], in assay [4] and in [6] was “inactive” in each case.
